Values without a mark were called inactive.

Sequence of UniProt P67936 (P67936 whole entry): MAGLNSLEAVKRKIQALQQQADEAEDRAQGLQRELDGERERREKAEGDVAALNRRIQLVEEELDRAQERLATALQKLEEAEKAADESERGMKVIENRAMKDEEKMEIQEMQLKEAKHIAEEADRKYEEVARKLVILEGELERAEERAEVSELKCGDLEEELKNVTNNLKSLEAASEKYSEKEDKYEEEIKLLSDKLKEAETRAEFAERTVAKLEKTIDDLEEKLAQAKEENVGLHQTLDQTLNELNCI
Sequence of UniProt P61019 (P61019 whole entry, looked up): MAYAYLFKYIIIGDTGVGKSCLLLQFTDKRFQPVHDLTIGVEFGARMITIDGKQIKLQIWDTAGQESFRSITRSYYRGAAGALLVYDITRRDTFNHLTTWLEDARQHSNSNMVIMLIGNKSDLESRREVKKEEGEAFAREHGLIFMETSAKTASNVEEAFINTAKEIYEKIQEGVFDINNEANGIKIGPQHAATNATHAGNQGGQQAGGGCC
Sequence of UniProt O75369 (O75369 whole entry): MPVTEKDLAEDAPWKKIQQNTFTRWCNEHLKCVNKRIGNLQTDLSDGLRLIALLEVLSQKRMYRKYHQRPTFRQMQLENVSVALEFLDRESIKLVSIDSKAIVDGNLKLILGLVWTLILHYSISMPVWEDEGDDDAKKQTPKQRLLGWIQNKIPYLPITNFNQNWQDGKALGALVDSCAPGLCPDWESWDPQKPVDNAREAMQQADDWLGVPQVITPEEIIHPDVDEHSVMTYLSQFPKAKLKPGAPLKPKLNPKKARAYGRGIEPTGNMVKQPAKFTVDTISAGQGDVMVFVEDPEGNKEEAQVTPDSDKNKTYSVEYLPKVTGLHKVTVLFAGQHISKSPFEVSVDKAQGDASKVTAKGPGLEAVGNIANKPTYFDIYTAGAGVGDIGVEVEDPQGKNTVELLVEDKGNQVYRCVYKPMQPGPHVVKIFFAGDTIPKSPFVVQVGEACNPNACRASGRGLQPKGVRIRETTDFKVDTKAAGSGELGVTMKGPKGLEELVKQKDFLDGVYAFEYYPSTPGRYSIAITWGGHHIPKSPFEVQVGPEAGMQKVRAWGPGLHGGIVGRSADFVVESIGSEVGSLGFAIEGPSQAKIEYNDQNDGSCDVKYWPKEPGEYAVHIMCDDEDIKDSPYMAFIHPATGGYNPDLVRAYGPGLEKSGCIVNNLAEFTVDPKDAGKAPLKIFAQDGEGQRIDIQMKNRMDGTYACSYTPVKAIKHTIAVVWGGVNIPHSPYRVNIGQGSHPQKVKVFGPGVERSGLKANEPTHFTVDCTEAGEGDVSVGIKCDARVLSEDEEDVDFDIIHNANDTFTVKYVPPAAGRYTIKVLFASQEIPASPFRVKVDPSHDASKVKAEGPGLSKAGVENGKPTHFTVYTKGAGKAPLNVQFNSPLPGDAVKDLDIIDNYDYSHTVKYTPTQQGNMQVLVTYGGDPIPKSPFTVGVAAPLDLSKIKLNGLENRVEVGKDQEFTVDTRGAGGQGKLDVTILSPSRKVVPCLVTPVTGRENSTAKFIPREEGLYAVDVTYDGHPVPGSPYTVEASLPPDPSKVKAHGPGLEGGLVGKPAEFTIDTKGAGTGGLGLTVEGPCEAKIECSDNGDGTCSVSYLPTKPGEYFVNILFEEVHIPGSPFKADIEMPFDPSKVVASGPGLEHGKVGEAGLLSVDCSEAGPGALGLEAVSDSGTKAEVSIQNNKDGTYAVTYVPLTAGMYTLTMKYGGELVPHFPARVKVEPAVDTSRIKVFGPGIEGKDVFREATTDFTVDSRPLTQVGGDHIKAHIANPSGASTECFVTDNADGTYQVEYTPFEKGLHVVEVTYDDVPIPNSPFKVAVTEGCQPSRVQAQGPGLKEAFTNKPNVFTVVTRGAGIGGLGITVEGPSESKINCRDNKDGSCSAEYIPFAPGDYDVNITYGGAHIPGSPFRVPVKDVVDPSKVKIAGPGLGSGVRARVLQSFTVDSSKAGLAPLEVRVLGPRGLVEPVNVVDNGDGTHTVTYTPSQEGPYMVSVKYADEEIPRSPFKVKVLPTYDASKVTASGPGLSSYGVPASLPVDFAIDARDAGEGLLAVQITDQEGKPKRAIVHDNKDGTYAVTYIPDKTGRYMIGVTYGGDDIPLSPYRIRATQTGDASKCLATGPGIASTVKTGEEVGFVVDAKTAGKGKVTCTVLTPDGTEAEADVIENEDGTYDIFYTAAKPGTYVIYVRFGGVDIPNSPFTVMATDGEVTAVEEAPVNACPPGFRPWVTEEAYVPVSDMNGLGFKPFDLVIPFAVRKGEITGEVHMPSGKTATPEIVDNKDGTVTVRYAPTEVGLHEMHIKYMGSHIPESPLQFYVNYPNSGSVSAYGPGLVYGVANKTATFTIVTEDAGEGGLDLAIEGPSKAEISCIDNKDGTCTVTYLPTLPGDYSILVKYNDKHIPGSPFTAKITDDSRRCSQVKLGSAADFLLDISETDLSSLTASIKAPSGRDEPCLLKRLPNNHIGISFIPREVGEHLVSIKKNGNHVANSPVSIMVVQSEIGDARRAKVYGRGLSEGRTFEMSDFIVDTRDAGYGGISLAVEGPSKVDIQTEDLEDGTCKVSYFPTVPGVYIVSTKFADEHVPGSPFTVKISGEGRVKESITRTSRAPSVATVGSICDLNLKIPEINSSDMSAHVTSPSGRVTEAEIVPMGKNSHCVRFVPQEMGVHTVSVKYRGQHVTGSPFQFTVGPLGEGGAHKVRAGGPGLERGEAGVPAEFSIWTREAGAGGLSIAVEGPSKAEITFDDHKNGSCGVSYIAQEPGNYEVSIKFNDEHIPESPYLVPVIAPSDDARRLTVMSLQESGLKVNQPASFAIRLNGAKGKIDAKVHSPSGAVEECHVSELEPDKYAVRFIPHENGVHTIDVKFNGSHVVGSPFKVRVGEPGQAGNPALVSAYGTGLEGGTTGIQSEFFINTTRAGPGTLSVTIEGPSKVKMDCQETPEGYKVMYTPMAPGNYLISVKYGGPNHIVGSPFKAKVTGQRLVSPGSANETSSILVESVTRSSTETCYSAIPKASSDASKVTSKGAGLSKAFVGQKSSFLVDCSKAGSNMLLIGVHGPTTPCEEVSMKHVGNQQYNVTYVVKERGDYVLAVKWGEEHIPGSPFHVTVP
Sequence of UniProt Q5BJF2 (Q5BJF2 whole entry): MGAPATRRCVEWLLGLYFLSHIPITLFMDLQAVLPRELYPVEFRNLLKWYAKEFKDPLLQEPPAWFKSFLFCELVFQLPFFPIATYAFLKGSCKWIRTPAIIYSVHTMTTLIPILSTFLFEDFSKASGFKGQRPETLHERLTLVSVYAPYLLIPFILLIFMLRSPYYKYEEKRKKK
Sequence of UniProt P18669 (P18669 whole entry, looked up): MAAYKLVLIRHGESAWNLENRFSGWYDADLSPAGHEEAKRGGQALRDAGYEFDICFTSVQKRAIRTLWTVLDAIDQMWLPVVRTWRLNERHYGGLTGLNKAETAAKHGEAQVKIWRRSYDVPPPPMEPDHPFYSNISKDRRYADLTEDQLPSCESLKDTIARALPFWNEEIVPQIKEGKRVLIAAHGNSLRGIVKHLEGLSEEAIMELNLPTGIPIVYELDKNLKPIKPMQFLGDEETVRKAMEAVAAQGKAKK
Sequence of UniProt Q6NZI2 (Q6NZI2 whole entry): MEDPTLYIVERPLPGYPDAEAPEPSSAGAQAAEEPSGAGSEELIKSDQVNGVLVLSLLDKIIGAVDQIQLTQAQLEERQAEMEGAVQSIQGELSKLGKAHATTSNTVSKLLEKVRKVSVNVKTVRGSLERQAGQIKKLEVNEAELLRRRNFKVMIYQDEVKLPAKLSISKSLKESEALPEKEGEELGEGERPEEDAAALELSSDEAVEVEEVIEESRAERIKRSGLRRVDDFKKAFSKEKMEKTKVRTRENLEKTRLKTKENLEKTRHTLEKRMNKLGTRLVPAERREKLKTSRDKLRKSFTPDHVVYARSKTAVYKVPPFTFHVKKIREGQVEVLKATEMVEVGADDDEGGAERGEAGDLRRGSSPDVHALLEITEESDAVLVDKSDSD
Sequence of UniProt P60660 (P60660 whole entry): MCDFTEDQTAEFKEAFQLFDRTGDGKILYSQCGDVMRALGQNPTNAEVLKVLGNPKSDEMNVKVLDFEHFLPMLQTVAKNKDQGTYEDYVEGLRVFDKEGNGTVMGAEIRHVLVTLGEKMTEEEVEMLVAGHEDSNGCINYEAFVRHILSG
Sequence of UniProt P61769 (P61769 whole entry): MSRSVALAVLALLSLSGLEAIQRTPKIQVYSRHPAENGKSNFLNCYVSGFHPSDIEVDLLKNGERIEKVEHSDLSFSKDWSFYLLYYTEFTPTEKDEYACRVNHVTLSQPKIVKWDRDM
Sequence of UniProt P25705 (P25705 whole entry): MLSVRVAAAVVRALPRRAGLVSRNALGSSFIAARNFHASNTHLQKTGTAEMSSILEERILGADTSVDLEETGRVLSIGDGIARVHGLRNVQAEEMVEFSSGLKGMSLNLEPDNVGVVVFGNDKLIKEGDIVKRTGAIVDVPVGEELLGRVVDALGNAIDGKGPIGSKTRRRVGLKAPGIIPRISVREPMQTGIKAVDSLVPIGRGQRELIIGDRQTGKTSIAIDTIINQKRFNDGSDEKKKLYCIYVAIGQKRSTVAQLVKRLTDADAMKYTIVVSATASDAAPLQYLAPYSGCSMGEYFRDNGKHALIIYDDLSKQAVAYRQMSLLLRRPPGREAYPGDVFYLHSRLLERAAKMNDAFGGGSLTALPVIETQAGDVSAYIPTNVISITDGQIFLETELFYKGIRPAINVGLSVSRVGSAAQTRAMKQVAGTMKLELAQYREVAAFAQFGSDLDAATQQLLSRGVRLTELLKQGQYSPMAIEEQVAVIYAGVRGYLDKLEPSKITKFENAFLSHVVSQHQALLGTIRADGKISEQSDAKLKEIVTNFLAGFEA

Compound in the assay: C#CCNC(=O)CCSSCCC(=O)NCCc1ccc(C=O)c(C=O)c1
The assay is described as follows: lysine labeling ratio R10:1 (500 µM / 50 µM probe), SILAC-ABPP in living cells; higher = lower intrinsic lysine reactivity toward the probe, active = 2 or less. As to conditions: HeLa; probe concentrations 500 vs 50 µM. An outline of the steps: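 In PBS at room temperature, living HeLa cells grown with SILAC light or heavy labels were treated with 50 µM or 500 µM of an alkyne-tagged, disulfide-linked lysine probe, with label swaps in both directions. Analysis was by LC-MS/MS on a TIMS-TOF Pro after click to biotin-azide, neutravidin capture and DTT release. For each lysine, R is the median across forward and reverse replicates of the filtered median high-probe/low-probe MS1 peptide ratio, capped at 20.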
As to UniProt P63000 (lysine site: K153), the “lysine labeling ratio R10:1” value was 2.29. In the case of UniProt Q6NZI2 (lysine site: K265) it was 4.28; in that of “LAMC1 (lysine site: K1355) (UniProt P11047)”, 1.67 (active); in that of UniProt P25705 (lysine site: K175), 2.16. On to “TPM4 (lysine site: K44) (UniProt P67936)”, for which the “lysine labeling ratio R10:1” value was 1.15 (active). As to UniProt P05787 (lysine site: K11), the “lysine labeling ratio R10:1” value was 6.14. In the case of “TMEM97 (lysine site: K130) (UniProt Q5BJF2)” it was 3.33. In the case of “PGAM1 (lysine site: K39) (UniProt P18669)” it was 3.67. Regarding “RAB2A (lysine site: K130) (UniProt P61019)”, the “lysine labeling ratio R10:1” value was 1.45 (active). As to “H2AFX (lysine site: K37) (UniProt P16104)”, the “lysine labeling ratio R10:1” value was 2.89.

In the case of UniProt Q15149 (lysine site: K597), the “lysine labeling ratio R10:1” value was 3.48.

For the target UniProt Q8WXI7 (lysine site: K13228), the “lysine labeling ratio R10:1” value is 11.9. In the case of “NEGR1 (lysine site: K98) (UniProt Q7Z3B1)” it was 5.29. In the case of UniProt P60660 (lysine site: K81) it was 3.44; in that of UniProt P62805 (lysine site: K78), 8.41.

As to “B2M (lysine site: K114) (UniProt P61769)”, the “lysine labeling ratio R10:1” value is 15.6. “FLNB (lysine site: K697) (UniProt O75369)”: the “lysine labeling ratio R10:1” value is 2.95. In the case of “SYNE2 (lysine site: K1618) (UniProt Q8WXH0)” it was 1.41 (active).

Values taken from the supplement of paper PMC11001985.
